Shown are actives, neighbours in structure and some others; about 8.3% of the full set was active somewhere.
Marburg entry inh = inhibitors of Marburg virus binding or cell entry; Marburg virus pseudotyped entry inhibition, cell reporter; Potency, µM (highest dose often 37.8 µM), for the others: at the top dose activity change, negative = inhibition, most hits filed as inhibitors; actives 1.8% (n = 300,000); AID 540276; calls by dose curve; tested in HEK293 cells; also: potency is read from the fitted curve at half-maximal effect
HCV inh = inhibitors of hepatitis C virus infection. actives 3.4% (n = 340,000). AID 651820. Potency, µM (highest dose often 41.8 µM), for the others: at the highest dose activity change, negative = inhibition, hits mostly inhibitors. Huh7.5.1 HCVcc-Cre infection, luciferase reporter, 44 h; also: potency is read from the fitted curve at half-maximal effect
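Antiviral activity was scored by luciferase reporter output from cells infected with HCVcc-Cre (~0.5 moi) in presence of compound, 44 h infection period, cells seeded 1,000/well 4 h prior.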
Lassa entry inh = Lassa virus entry inhibition; actives 1.2% (n = 300,000); Lassa virus pseudotype entry inhibition, cell reporter; Potency, µM (highest dose often 37.9 µM), for inactives: at the highest dose activity change, negative = inhibition, most hits filed as inhibitors; calls by dose curve; tested in HEK293 cells; also: potency is read from the fitted curve at half-maximal effect; nearly all actives have a fitted effect of over 50% in size
FMDV antiviral = foot and mouth disease virus antiviral activity. FMDV antiviral cell-based qHTS. AID 1159524. actives 1.2% (n = 410,000). Potency, µM (highest dose often 57.9 µM), inactives show at the highest dose activity change, negative = inhibition, hits mostly inhibitors; calls by dose curve; tested in HEK293T cells; also: read-out not given here; potency is read from the fitted curve at half-maximal effect; nearly all actives have a fitted effect of over 45% in size
Giardia FBPA inh = inhibitors of Giardia lamblia fructose-1,6-bisphosphate aldolase; AID 2451; actives 0.71% (n = 290,000); purified Giardia FBPA; Potency, µM (series often up to 59.6 µM), inactives show at the top dose activity, negative = inhibition, usual class: inhibitors; also: potency is read from the fitted curve at half-maximal effect; nearly all actives have a fitted effect of over 55% in size
Target sequence (A8B2U2 whole entry, looked up): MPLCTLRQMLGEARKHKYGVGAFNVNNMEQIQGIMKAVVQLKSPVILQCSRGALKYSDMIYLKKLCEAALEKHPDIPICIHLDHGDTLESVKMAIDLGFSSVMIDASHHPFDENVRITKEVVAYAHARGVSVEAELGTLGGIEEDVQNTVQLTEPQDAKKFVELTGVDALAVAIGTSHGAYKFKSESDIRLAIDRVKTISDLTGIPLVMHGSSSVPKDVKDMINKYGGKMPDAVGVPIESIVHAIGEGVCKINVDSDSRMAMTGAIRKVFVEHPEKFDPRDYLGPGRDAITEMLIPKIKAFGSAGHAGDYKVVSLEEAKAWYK
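40 nM FBPA preincubated 10 min at RT with compound (up to 57.5 uM final), then substrate plus GAPDH/TPI/NAD/arsenate coupling and diaphorase/resazurin added. Fluorescence read after 20 min at RT, 525/598 nm.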
HCMV antiviral = blocks human cytomegalovirus replication; HFF cells, HCMV-luciferase reporter, 72 h; hits give low values; activity change, negative = inhibition, % at 57.5 µM; actives 4.5% (n = 410,000); in the data active = activity change below about -60%; inconclusive = no clear call, values can overlap the other calls; inactive = above about -39%
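Cell-based, HFFs, 1000 cells/well, 16 h 37C; cpds in DMSO + HCMV-luc, MOI 1 PFU/cell; 72 h 37C; OneGlo luminescence after 5 min RT; norm. to buffer vs Salinomycin 10uM.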
An asterisk follows results filed as active; ? = inconclusive; . = no result shown; ! = not confirmed by another sample; [ ] = dose if it differs, or a comment. Unless noted, calls follow the shape of the dose curve; as a rule, active = well fitted curve in the direction sought with a large enough effect; inconclusive = small, poorly fitted or top-dose-only effect, or another doubt; inactive = no such curve, though single readings can be large; an effect the other way counts as inactive or inconclusive. % is scaled to controls: 0 for no effect and ±100 for the full control effect.

SMILES	Marburg entry inh	HCV inh	Lassa entry inh	FMDV antiviral	Giardia FBPA inh	HCMV antiviral
CCOC(=O)c1ccccc1NC(=O)Cn1c(=O)n(-c2cccc(C)c2)c(=O)c2c1c1cc(C)ccc1n2C	10%[46.1 µM]	.	?	-14%	.	33
COc1cccc([C@H]2Oc3ccc(OC)cc3/C(=N\O[C@H](C)c3cn([C@H](CO)Cc4ccccc4)nn3)[C@@H]2O)c1	5%[14.2 µM]	.	.	.	.	.
O=C(NCCO)c1cc2c([nH]c3ccccc32)c(-c2ccc(F)cc2)n1	-28%[46.1 µM]	11µM*	-24%	-20%	-11%	-35
Cc1c(CC(=O)NCCCC(=O)O)c(=O)oc2cc3oc4c(c3cc12)CCCC4	-2%	10%	-6%	16%	4%	-66*
COc1cc(/C=C2\SC(=Nc3ccc(O)cc3)NC2=O)cc(OC)c1OC	?	4µM*	?	-7%	3%	-3
COc1cc(CN(C2CCCCC2C)S(=O)(=O)c2ccc(S(=O)(=O)NC3CC3)cc2)cc(OC)c1OC (stereo unspecified)	10µM*	-6%	?	-29%	-7%	-20
O=C(CCc1cn(Cc2ccccc2Cl)c2ccccc12)NC1CCCCC1	.	.	-29%[46.1 µM]	-13%	.	-72*
COc1ccc(COC(=O)N/N=C2\C[C@@H](O)[C@@H](O)[C@@H]3[C@@H]4C(=O)N(Cc5ccc6c(c5)OCO6)C(=O)[C@@H]4CC[C@@H]23)cc1	4%[14.2 µM]	.	.	.	.	.
C=C1C(=O)[C@@]23[C@H](O)C[C@@H]4C(C)(C)CC[C@H](O)[C@@]4(C)[C@@H]2CC[C@@H]1[C@H]3O	?	?	10µM*	?	-3%	-97*
CC(C)C(=O)NCCc1nc(-c2ccccc2Cl)no1	.	3%	.	-4%	.	-60*
CN(CCc1ccccc1)C(=O)c1ccc(NC(=O)Cc2ccc(NC(=O)C3CCCN(C(=O)C4CCC4)C3)cc2)cc1 (stereo unspecified)	-6%	?	.	?	.	-70*
COC(=O)Cc1csc(Nc2ccc(Cl)cc2)n1	?	-10%	19%	-16%	0%	-21
Nc1c(C(=O)NCc2ccco2)c2nc3ccccc3nc2n1CCc1ccccc1	-37%	?	?	-5%	?	-69*
CC1CCC(NC(=O)CCc2cn(Cc3ccccc3Cl)c3ccccc23)CC1 (stereo unspecified)	.	.	?	14%	.	-14
CC(=O)Nc1ccc(S(=O)(=O)N2Cc3cnnn3-c3ccccc3C2C#N)cc1 (stereo unspecified)	.	0.32µM*	.	-9%	.	8
COc1ccccc1CNC(=O)CCC1N=C2c3ccccc3N=C(SCc3cccc(Cl)c3)N2C1=O (stereo unspecified)	-3%[46.1 µM]	.	?	-27%	.	-31
Cc1ccc(C=CC2=C[C@]3(C)C[C@]2(C)[C@H](c2ccc(C)cc2)CC3=O)cc1	-4%[14.2 µM]	.	.	.	.	.
O=C(Cn1cnc2ccccc2c1=O)Nc1nnc(C2CC2)s1	?	9%	19%	0%	2%	-18
COc1ccccc1CNS(=O)(=O)c1ccc(S(=O)(=O)NC2CC2)cc1	-9%[46.1 µM]	3%	8%	-7%	3%	?
CCCNC(=O)CCn1nc(-c2ccc(Cl)cc2)c2ccccc2c1=O	?	-12%	4%	-9%	9%	-24
COc1cc(OC)c(NC(=O)C(Cc2ccccc2)NS(=O)(=O)c2cccc3nsnc23)cc1Cl (stereo unspecified)	14%[46.1 µM]	.	-10%[46.1 µM]	30%	.	3
Cc1ccc(C)c(NC(=O)C(Sc2nc3ccc(C)cc3[nH]2)c2ccccc2)c1 (stereo unspecified)	8.9µM*	?	?	?	1%	-74*
O=C(CN1CCSC1=O)N1CCN(S(=O)(=O)c2ccc(Cl)cc2)CC1	3%	1%	0%	?	.	-60*
CCCCCCCCCCOC(=O)Cn1c(COc2ccc(OC)cc2)[n+](C)c2ccccc21	3.2µM*	?	?	?	-7%	.
CCOC(=O)c1c(-c2ccccc2)csc1NC(=O)c1cc(-c2ccc(F)cc2)on1	-13%[46.1 µM]	.	2%[46.1 µM]	-13%	.	8
SMILES	Marburg entry inh	HCV inh	Lassa entry inh	FMDV antiviral	Giardia FBPA inh	HCMV antiviral
Cc1nc(N2CCN(c3ccccn3)CC2)c2c(C)c(C(=O)Nc3c(F)cc(F)cc3Br)sc2n1	.	13µM*	.	-14%	-4%	?
Cc1nnc(NC(=O)CSc2ncc(-c3ccccc3)[nH]2)s1	.	2%	.	35%	0%	13
CCCCCn1c(CCNC(=O)c2cccc(C)c2)nc2ccccc21	?	.	-12%[46.1 µM]	-18%	.	-25
O=C(NCc1ccccn1)c1cc(S(=O)(=O)N2CCN(c3ccccc3)CC2)ccc1Cl	-22%	?	26%	-15%	-6%	-17
O=C(Nc1cccc(NC(=O)c2cccs2)c1)c1ccc([N+](=O)[O-])o1	?	10µM*	?	-22%	-13%	-92*
CSCCC(c1nnnn1-c1ccc2c(c1)OCCO2)N1CCC(n2c(=O)[nH]c3ccccc32)CC1 (stereo unspecified)	.	.	.	-28%	.	-72*
CCCCCSc1cc(O)c(C(CNC)C(C)C)cc1OC (stereo unspecified)	18µM*	?	?	-13%	5%	-4
CN(CCc1ccccc1)C(=O)c1ccc(NC(=O)Cc2ccc(NC(=O)C3CCN(C(=O)C4CCCCC4)CC3)cc2)cc1	.	-24%[8.37 µM]	.	-28%	.	-60*
CC(C)(C)c1csc(NC(=O)Cn2cnc3ccccc3c2=O)n1	-10%	14µM*	-2%	-21%	0%	37
CCOC(=O)c1c(-c2ccc(C)cc2)csc1NC(=S)NC(=O)c1ccccc1	1.8µM*	?	2.1µM*	?	-9%	?
CCCCn1c(=N)n(CCOc2ccc(C)cc2)c2ccccc21	?	8%	?	?	-1%	-37
COCCCn1c(N)c(C(=O)NCc2ccco2)c2nc3ccccc3nc21	-25%[46.1 µM]	-30%	-1%[46.1 µM]	-27%	?	-2
CCCCCSc1cc(OC)c(CCN(C)C)cc1OC	?	?	?	-1%	9%	-37
CCOC(=O)N1CCN(c2ncnc3c2cnn3-c2ccc(Cl)cc2)CC1	-3%	-9%	.	.	3%	-24
COc1ccc(C2=C/C(=C\c3ccc(OC(C)=O)cc3)C(=O)O2)cc1	10%[46.1 µM]	-2%	-6%[46.1 µM]	-4%	4%	24
CCOC(=O)C1=C(C)OC(=Cc2ccccc2)C1=O	.	.	.	14%	.	-5
COc1cccc(CNC(=O)c2c(OC)cc(=O)n3c2CCN(C(=O)c2ccc(Cl)cc2)CC3)c1	.	.	.	0%	.	.
CC(C)(C)c1ccc(OCCSc2nc(-c3cccs3)nc3cc(=O)[nH]n23)cc1	.	.	2%[46.1 µM]	-29%	.	-1
Cc1c2cnn(CC(=O)NCCN3CCOCC3)c(=O)c2c(C)n1Cc1ccc(F)cc1	.	12%	.	0%	-2%	-72*
COc1ccc(C(CNC(=O)Cc2ccccc2Cl)N2CCCCC2)cc1 (stereo unspecified)	4µM*	10%	-11%[46.1 µM]	-1%	2%	-37
O=C(Nc1cccc([N+](=O)[O-])c1)N1CCN(c2ccccc2)CC1	-7%[46.1 µM]	?	-13%[46.1 µM]	-14%	0%	-64*

Screening results from PubChem.
